Source: PubChem BioAssay (The Scripps Research Institute Molecular Screening Center)
An excerpt weighted towards active compounds, which were near 4.1% of everything screened.
DAX1 inh-1: DAX1 (NR0B1) inhibitors on StAR promoter, primary screen, cell-based, luminescence, SF-1 (NR5A1), full-length DAX-1; HEK293T StAR-luciferase reporter, SF-1/DAX-1 repression relief; inhibition, % at 6.8 µM; 370,000 tested, 1.1% active;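 active = inhibition above the mean over all tested compounds plus 3 SD, cut at about 3.6% in these data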;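 note: 0% = DAX-1 cells with DMSO and 100% = cells lacking DAX-1 with DMSO; higher inhibition means more luminescence from relief of DAX-1 repression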
DAX1 inh-2: DAX1 (NR0B1) inhibitors, primary screen, cell-based, HEK293, Gal4-DAX1, luciferase luminescence | Nuclear receptor subfamily 0 group B member 1 (Homo sapiens), P51843 | HEK293 Gal4-DAX1 luciferase reporter | inhibition, % at 6.75 µM | 340,000 tested, 0.99% active;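 active = inhibition above the mean over all tested compounds plus 3 SD, cut at about 4.2% in these data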;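 note: 0% = DAX1-transfected cells with DMSO and 100% = empty-vector control cells with DMSO; inhibition shows as a rise in luminescence from relieved DAX1 repression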
ssDAF12 agonist: S. stercoralis DAF-12 nuclear receptor activators, primary screen, cell-based, luminescence, HEK293, GRIP1 co-expression, lit1-tk-luc; 370,000 tested, 1% active; Nuclear hormone receptor DAF-12 (Strongyloides stercoralis); activation, % at 6.8 µM; HEK293 ssDAF-12/GRIP1 lit1-tk-luc reporter; % of 3 µM dafachronic acid response;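 active = activation above the mean over all tested compounds plus 3 SD, cut at about 0.9% in these data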;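 note: 0% = DMSO-only wells and 100% = 3 µM delta7-dafachronic acid wells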
hcDAF-12 act: H. contortus DAF-12 nuclear receptor activators, primary screen, cell-based, luminescence, HEK293, lit1-tk-luc reporter | HEK293 hcDAF-12 lit1-tk-luc reporter; 0% DMSO, 100% Δ7-dafachronic acid | activation, % at 6.8 µM | 370,000 tested, 1.4% active | AID 652067, 2013;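 active = activation above the mean of all tested compounds plus 3 SD, cut at about 5.5% in these data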;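 note: 100% = response to 3 µM Δ7-dafachronic acid high control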
hgDAF12 agonist: H. glycines DAF-12 receptor agonists, primary screen, cell-based, luminescence, HEK293, GAL4 fusion, UAS-luciferase. activation, % at 6.8 µM. HEK293 GAL4-hgDAF12 UAS-luciferase reporter, agonist luminescence; normalized to butyrate control. Nuclear hormone receptor DAF-12 (Heterodera glycines), GAL4 fusion. 370,000 tested, 1.8% active. AID 687014, 2013;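 active = activation above a cutoff set at the mean of all screened compounds plus 3 SD, cut at about 10% in these data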;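 note: 0% = DMSO wells and 100% = sodium butyrate wells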
LXR ag: LXR agonists, Gal4 luciferase reporter, confirmation, counter-screen for hcDAF-12 agonist project, cell-based, luminescence, HEK293, H. contortus campaign. 3,400 tested, under 10 active. shares compounds with hcDAF-12 act. HEK293 Gal4-LXR tk-luc reporter, 24 h; normalized: DMSO 0%, positive control 100%. AID 743027, 2013. activation, % at 6.8 µM;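 active = mean percent activation of the reporter above a cutoff set as the average over tested compounds plus their standard deviation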
Target sequence (P55055 whole entry, looked up, the tested form may be a part): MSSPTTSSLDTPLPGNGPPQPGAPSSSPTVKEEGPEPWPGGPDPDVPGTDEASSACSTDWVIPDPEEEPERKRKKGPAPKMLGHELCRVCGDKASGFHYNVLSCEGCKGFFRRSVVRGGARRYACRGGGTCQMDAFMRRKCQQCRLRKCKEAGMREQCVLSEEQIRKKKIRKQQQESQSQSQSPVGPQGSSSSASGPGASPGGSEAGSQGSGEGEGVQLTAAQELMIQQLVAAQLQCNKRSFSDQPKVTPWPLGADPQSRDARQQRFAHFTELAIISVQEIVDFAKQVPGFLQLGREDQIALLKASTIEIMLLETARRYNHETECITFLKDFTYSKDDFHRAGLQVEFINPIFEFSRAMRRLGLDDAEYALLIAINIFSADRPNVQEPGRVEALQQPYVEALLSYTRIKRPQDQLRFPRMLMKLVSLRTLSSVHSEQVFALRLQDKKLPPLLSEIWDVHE
hcDAF12 ag: H. contortus DAF-12 receptor agonists, confirmation, cell-based, luminescence, HEK293, lit1-tk-luc, triplicate; shares compounds with hcDAF-12 act; HEK293 hcDAF-12 lit1-tk-luc reporter; % of Δ7-dafachronic acid response; activation, % at 6.8 µM; 3,400 tested, 61% active; AID 743032, 2013;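 active = mean activation across triplicate tests above the threshold derived from the earlier primary screen, cut at about 5.5% in these data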;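 note: 0% = DMSO only wells and 100% = 3 µM Δ7-dafachronic acid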
Starred values were filed as active, the others as inactive; . = not tested or not shown.

SMILES	DAX1 inh-1	DAX1 inh-2	ssDAF12 agonist	hcDAF-12 act	hgDAF12 agonist	LXR ag	hcDAF12 ag
Cc1csc(NC(=O)c2cc3c(s2)CCCC3)n1	1.8	-2.2	0.2	11.1*	12.0*	1.4	7.0*
c1ccn(-c2ccc(-c3ccn[nH]3)cc2)c1	2.4	3.5	2.2*	10.5*	13.4*	0.8	4.4
O=C(OCCN1CCN(C2CN(Cc3cn(Cc4ccccc4Cl)nn3)S(=O)(=O)C2)CC1)c1cc2ccccc2o1 (stereo not drawn)	-1.3	.	-1.8	-1.4	4.9	.	.
C/C(=N\NC(=O)c1ccccc1O)C1C(=O)c2ccccc2C1=O	2.5	1.5	-0.1	6.9*	10.3	0.4	2.8
O=C(Nc1ccccc1)c1cnc2ccccc2n1	2.1	-0.6	1.1*	7.5*	10.6*	0.7	7.4*
O=C(OCC(=O)c1c[nH]c2ccccc12)C1=COCCO1	2.8	1.5	1.0*	7.2*	9.3	0.9	9.9*
COc1ccc2[nH]c3c(C)c4ccncc4c(C)c3c2c1	-1.8	-0.5	2.0*	7.3*	-0.4	0.3	3.7
Oc1[nH]c2ccccc2c1N=Nc1cccc(Cl)c1	0.9	0.6	1.2*	8.9*	9.0	1.0	13.3*
O=C(NCc1cccs1)C1Cc2c(-c3ccc(Cl)cc3)ccnc2O1 (stereo not drawn)	-2.6	.	-1.1	-0.1	-1.1	.	.
N#Cc1c(NC(=O)c2ccccc2)sc2c1CCCCC2	3.0	1.5	1.0*	7.0*	12.8*	1.0	5.9*
O=C(NC(=S)NCC1CCCO1)c1ccccc1Br (stereo not drawn)	-0.3	-0.1	-1.2	-0.9	0.7	.	.
O=C(Cn1cc(SCc2ccccc2Cl)c2ccccc21)N1CCOCC1	1.4	-1.0	-0.7	11.0*	5.7	0.5	4.7
Cc1cccc2c(N=Nc3ccccc3)c(O)[nH]c12	2.4	5.4*	4.4*	14.2*	21.9*	2.1	21.0*
CC(C)[C@@H]1NC(=O)[C@@H]2CSCCS(=O)(=O)N2C1=O	1.4	.	-1.0	-0.1	1.7	.	.
COC(=O)C[C@@H]1CC[C@H]2[C@H](COc3ccc(NC(=O)c4cccc(C(F)(F)F)c4)cc3C(=O)N2C)O1	-0.4	.	-1.1	-1.5	-3.8	.	.
O=C(NCc1ccco1)C1CCCN(S(=O)(=O)c2ccc(F)cc2)C1 (stereo not drawn)	0.5	.	-1.3	-1.8	-1.3	.	.
COc1cccc(-c2cccc(-c3nc(C(=O)NCc4ccc5c(c4)OCO5)cc4c3[C@H](CCO)N(S(=O)C(C)(C)C)C4)c2)c1 (stereo partly drawn)	1.4	.	-1.1	-0.5	-2.0	.	.
COc1ccc(C2Nc3ccccc3C(=O)N2Cc2ccccc2)cc1CN1CCOCC1 (stereo not drawn)	0.0	-0.4	-1.1	0.2	-2.2	.	.
S=C1NC2=C(CCCC2=C2SCCCS2)C(c2ccccc2)N1 (stereo not drawn)	0.1	-0.6	-1.4	-1.1	-2.7	.	.
O=[N+]([O-])c1cccc2ccc(/C=C/c3ccc(F)cc3)nc12	-0.1	0.5	0.4	8.5*	14.2*	0.3	6.0*
CSc1ncccc1C(=O)Nc1cc(C)ccn1	0.3	0.2	-0.6	0.1	-0.6	.	.
CCOc1ccccc1NC(=O)CSc1nc2ccccc2nc1N1CCCC1	-0.5	0.1	1.5*	8.0*	3.1	-0.2	2.9
CNC(C)C(=O)NC(C(=O)N1CCCC1C(=O)Nc1cccc2ncccc12)C(C)C (stereo not drawn)	.	.	-1.7	-0.1	-4.2	.	.
CCNC(=O)CC1C(=O)N(C)C(=S)N1NC(=O)c1ccc(Cl)cc1 (stereo not drawn)	0.0	1.2	-0.9	-1.5	-1.1	.	.
O=C(O)Cc1ccc2ccc3ccccc3c2c1	0.2	.	-0.3	8.5*	1.4	0.0	4.9
SMILES	DAX1 inh-1	DAX1 inh-2	ssDAF12 agonist	hcDAF-12 act	hgDAF12 agonist	LXR ag	hcDAF12 ag
Cn1ccnc1Sc1ccc(/C=N/NC(=O)c2ccccc2O)cc1[N+](=O)[O-]	0.0	0.3	0.6	9.5*	5.5	0.1	7.2*
c1ccc(-c2cc3cc4c(cc3cn2)OCO4)cc1	1.6	2.9	1.4*	8.1*	12.8*	1.6	8.5*
CCc1c(C)nc(SCC(=O)c2cccs2)c(C#N)c1C	2.0	2.5	0.8	8.2*	5.7	1.0	8.7*
CCN(Cc1nc(-c2cccc(Cl)c2)no1)CC1CCCO1 (stereo not drawn)	0.2	-0.5	-1.1	-0.4	1.2	.	.
O=C1c2ccccc2NC(c2ccc(-c3cccs3)o2)N1O (stereo not drawn)	2.4	2.5	1.0*	7.1*	11.5*	1.1	6.0*
O=C(CSc1ccccn1)Nc1ccc2c(c1)C(=O)c1ccccc1C2=O	-0.8	-0.1	-0.4	6.8*	9.0	1.1	4.6
Cc1nc2sc(C(=O)Nc3ccccc3)c(N)c2c(C)c1[N+](=O)[O-]	4.0*	6.9*	1.6*	8.1*	10.0	0.9	9.4*
C(C#CCCCCCCCCC[n+]1ccccc1)#CCCCCCCCCC[n+]1ccccc1	-5.1	-2.8	-2.3	-4.3	-10.0	.	.
O=C(CN1CCOc2ccccc21)NC1CCN(Cc2ccccc2)CC1	-0.6	0.6	0.4	0.4	-1.6	.	.
COc1ccccc1C(=O)Nc1ccc2ccccc2c1	1.3	3.4	1.6*	20.3*	13.8*	0.9	12.1*
CCOC(=O)[C@]12CCC=C1N(Cc1ccco1)C(=O)[C@H](CC(=O)NCCCN1CCCC1=O)C2	-0.5	.	-0.4	-0.5	0.5	.	.
Cc1ccc(C(=O)Nc2ccc(C(=O)N/N=C/c3c[nH]c4ccccc34)cc2)cc1	-1.3	1.2	0.2	7.3*	3.7	-0.1	7.2*
COC(=O)[C@]12C[C@H](CC(=O)NCc3ccc(OC)c(OC)c3)C(=O)N(Cc3ccco3)C1=C[C@H](C(C)C)O[C@@H]2C1CC1	1.3	.	-1.2	-2.0	3.4	.	.
c1ccc(CSc2cc3ccccc3[nH]2)cc1	0.7	1.7	0.5	10.1*	9.3	0.5	10.6*
